Screening data as filed in PubChem.
Shown are actives, neighbours in structure and some others; about 6.5% of the full set was active somewhere.
HepG2 tox: qHTS for Inhibitors of TGF-b: Cytotox Counterscreen; HepG2 CAGA-GFP viability, ATP luminescence, 18 h; Potency, µM (highest dose often 46.1 µM), usual class: cytotoxic; 410,000 tested, 0.76% active; AID 588856, 2011
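CellTiter-Glo luminescence gave cytotoxicity after 18 hours at 37 degrees C. The cells were HepG2 CAGA-GFP in 1% FBS DMEM, stimulated with 500 pg/mL TGF-beta after compound addition. %Activity was normalised to no-cell wells (complete cell-killing) and DMSO (no toxicity), and curves were fitted and classified.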
HT1080-NT tox: qHTS for induction of synthetic lethality in tumor cells producing 2HG: qHTS for the HT-1080-NT fibrosarcoma cell line | HT-1080-NT fibrosarcoma viability, CellTiter-Glo ATP luminescence, 48 h | Potency, µM (series often up to 46.1 µM), usual class: cytotoxic | 360,000 tested, 1.6% active | AID 686970, 2013;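 further: NT is the 2HG producing partner of a matched IDH1 knockdown line; nearly all actives have a fitted effect of over 55% in size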
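Viability of the 2HG-overproducing fibrosarcoma line after 48 hours of compound exposure at 37 degrees C was determined by luminescence with CellTiter-Glo, and concentration-effect curves were then fitted and categorized.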
TGFb inhibitor: qHTS for Inhibitors of TGF-b; HepG2 CAGA-GFP TGF-b/SMAD3 reporter, GFP fluorescence, 18 h; TGF-beta stimulated, 500 pg/mL final; Potency, µM (top dose mostly 46.1 µM), most hits filed as inhibitors; 410,000 tested, 1.2% active; AID 588855, 2011; further: nearly all actives have a fitted effect of over 65% in size
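First, reporter cells (HEPG2 CAGA-GFP) rested 2 h at 37 degrees C. Next, compounds were pinned in and TGF-beta added to 500 pg/mL final. After 18 h, GFP was imaged per cell and summed per well.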
Giardia killer: Small Molecules that selectively kill Giardia lamblia: qHTS. activity change, % at 7.66 µM, hits read low. Giardia lamblia trophozoite viability. 340,000 tested, 0.15% active; in the data active means activity change below about -80%; inconclusive means between about -30% and that limit;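 further: parasites exposed to compound for two days anaerobically before the ATP read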
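Giardia trophozoites, 100 cells per well, were exposed to compounds for 48 hrs at 37 deg C under anaerobic conditions; viability was then read as ATP content by bioluminescence after 15-30 min at room temperature.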
IL-1B inflam inh: qHTS for Inhibitors of Inflammasome Signaling: IL-1-beta AlphaLISA Primary Screen. THP-1 LPS/ATP IL-1B secretion, AlphaLISA, 16 h; stronger effect = lower value. activity change, % at 57.5 µM. 360,000 tested, 4.7% active; in the data active means activity change below about -50%; inconclusive means mostly about -30% to -49%
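THP-1 cells pretreated 1 hr with compounds (up to 57.5 uM final), then stimulated with LPS (250 ng/mL final) plus ATP (1.25 mM final); secreted IL-1B measured by AlphaLISA after 16 hr, decreased signal indicating inhibition.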
HT1080 IDH1KD tx: qHTS for induction of synthetic lethality in tumor cells producing 2HG: qHTS for the HT-1080-IDH1KD cell line; 360,000 tested, 2% active; Potency, µM (doses to about 46.1 µM), usual class: cytotoxic; HT-1080 IDH1 knockdown viability, ATP luminescence, 48 h
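Knockdown cells (IDH1KD HT-1080) received compounds 2 h after plating at 750 cells/well and were kept 48 h at 37 °C in 5% FBS RPMI. A CellTiter-Glo luminescence read gave % activity for curve fitting.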
A number is an active result; n = inactive; u = inconclusive; x = no result shown; [ ] = another dose, or the depositor's remark. Unless noted, the call rests on the fitted dose curve; in most records, active means well fitted curve in the direction sought with a large enough effect; inconclusive means small, poorly fitted or top-dose-only effect, or another doubt; inactive means no such curve, though single readings can be large; an effect the other way counts as inactive or inconclusive.

SMILES	HepG2 tox	HT1080-NT tox	TGFb inhibitor	Giardia killer	IL-1B inflam inh	HT1080 IDH1KD tx
O=S(=O)(c1ccc(Cl)c(Cl)c1)N1CCc2nc3ccccc3n2CC1	n	n	n	n	n	n
CCc1ccc(-n2c(SCc3cccc(F)c3)nc3[nH]ncc3c2=O)cc1	20µM	x	u	x	x	x
Cn1cc(-c2coc3c(C(=O)NCc4cccc(Cl)c4)cccc23)cn1	n	u	n	x	-67.6	n
Cc1ccccc1N1CCN(Cc2ccc([N+](=O)[O-])o2)CC1	n	n	n	-83	n	n
CCCCCCn1c(=O)[nH]c2nc3cc(N)c(C)cc3nc2c1=O	n	n	n	n	u	n
C/C=C(\C)C(=O)NCCN1C2=NC[C@H](Cc3ccccc3)N2C[C@@H]1Cc1ccc(OC)cc1	n	n	n	n	u	n
CCN(CC(=O)Nc1c(Cl)cccc1Cl)C(=O)C1CCN(c2ncnc3sc(C)c(C)c23)CC1	n	n	u	n	n	n
CCOc1ccccc1OCC(=O)Nc1nnc(C)s1	n	n	n	n	-58	n
CCOC(=O)c1cccc(NC(=O)CCn2nc(C)c(S(=O)(=O)N3CCCCC3)c2C)c1	n	n	u	n	n	n
O=C(Nc1cccs1)Nc1c(F)cc(F)cc1Br	n	n	n	n	n	n
C/C(=C\c1ccccc1F)C(=O)c1c(C)cc(C)[nH]c1=O	n	n	n	n	-68	n
NC(c1csc(Nc2cc(NCCCO)ncn2)n1)c1ccccc1Cl (configuration not stated)	n	u	u	x	-56	u
Cc1ccc2c(c1)C1CN(C)CCC1N2S(=O)(=O)c1cccc(C(F)(F)F)c1 (configuration not stated)	n	n	n	n	n	n
COc1ccc(NC2CCCN(C(=O)c3cccc(C)n3)C2)cc1OC (configuration not stated)	n	n	n	n	n	n
OC(CNCCc1ccc(C(F)(F)F)cc1)COC(c1ccccc1)c1ccccc1 (configuration not stated)	n	u	u	n	-69	u
CC(C)(C)c1ccc(C(=O)NCc2ccc(Cl)cc2)cc1	n	n	n	n	n	n
COc1ccc(OCc2cccc(C(=O)Nc3ccc(CN4CCCCC4)cc3)c2)cc1	n	n	u	n	n	n
Cc1oc(-c2ccc(Cl)cc2)nc1CN1CCCC(C(=O)NCc2ccco2)C1 (configuration not stated)	n	n	n	n	-51	n
CN1CC(c2ccccn2)C2(SC(=S)N(Cc3ccccc3)C2=O)C12C(=O)Nc1ccccc12 (configuration not stated)	n	u	u	n	n	u
CC(C)c1ccc(C2c3c(-c4ccccc4O)n[nH]c3C(=O)N2CCc2ccccc2)cc1 (configuration not stated)	n	x	n	x	x	x
Cc1cccc(N2CCN(S(=O)(=O)c3ccc4c(c3)C(C(C)C)C(=O)N4)CC2)c1C (configuration not stated)	n	x	15.8µM	x	x	x
Cc1cccc(N2CCN(C(=O)c3cc(S(=O)(=O)N4CCCC4)cn3C)CC2)c1C	n	u	u	n	n	14.6µM
COc1ccccc1CCc1nnc(CCC(=O)NC(C)Cc2cccc(C)n2)o1 (configuration not stated)	n	n	n	n	n	n
COc1ccc(NC(=O)NC(C)C2CC3CCC2C3)cc1 (configuration not stated)	n	n	n	n	-80	n
CCCC(=O)N(c1ccc2oc(C)c(C(C)=O)c2c1)S(=O)(=O)c1ccc(C)cc1	n	x	u	x	x	x
SMILES	HepG2 tox	HT1080-NT tox	TGFb inhibitor	Giardia killer	IL-1B inflam inh	HT1080 IDH1KD tx
O=C(NC1=NCCS1)c1ccccc1Br	n	n	n	n	n	n
C=C1CCC[C@]2(C)C[C@H]3OC(=O)C(CNCCN(CC)CC)[C@H]3CC12 (some centres not stated)	n	n	n	n	-96	u
O=C(Nc1ccnn1C1CCN(C/C=C/c2ccccc2)CC1)c1cccc(F)c1	n	n	n	n	-53	u
O=C1C2C3C=CC(CC3)C2C(=O)N1/N=C/c1c[nH]c2ccccc12 (configuration not stated)	n	n	n	n	n	n
CN1CCc2c(sc(NC(=O)c3ccc(S(=O)(=O)N4CCOCC4)cc3)c2C(N)=O)C1	n	n	n	n	n	n
Cc1cccc(N/C(N)=N/c2nc(C)cc(C)n2)c1	n	n	n	n	-109	n
O=c1c2cc(NC(=S)NC3CC3)ccc2nc2n1CCCCC2	n	n	u	n	n	n
O=C(CNC(=O)c1ccc2c(c1)OCCO2)N/N=C/c1ccco1	n	u	n	n	n	n
CCOc1ccccc1N1CCN(Cc2cccc(OC)c2O)CC1	n	n	n	n	n	n
COc1ccc(C(=O)c2c(C(F)(F)F)oc3c2C(=O)c2ccccc2C3=O)cc1	1.12µM	7.31µM	u	n	u	6.51µM
O=C(COC(=O)c1ccccc1O)NC1CCCc2ccccc21 (configuration not stated)	n	n	n	n	n	n
CC(=O)Nc1ccc(Oc2cnc3ccccc3n2)cc1	n	2.3µM	n	n	n	2.6µM
N=c1n(CCO)c2ccccc2n1Cc1ccc(Cl)cc1	n	n	u	n	-52	n
C=CCSc1nnc(NC(=O)CSc2ccccn2)s1	n	n	n	n	n	n
Cc1ccccc1Nc1nc(N)nc(CCl)n1	n	1.16µM	n	n	-93.6	14.6µM
O=C1N[C@@H](Cc2ccccc2)C(=O)N2[C@@H]3N(S(=O)(=O)c4ccccc4)c4ccccc4[C@]3(Br)C[C@@H]12	n	u	n	n	u	n
Cc1sc2ncnc(N3CCC(C(=O)NNC(=O)COc4ccccc4F)CC3)c2c1C	n	n	u	n	n	n
COc1ccc(S(=O)(=O)N(C)C[C@@H]2Oc3cc(C#CC4CCCCC4)ccc3S(=O)(=O)N([C@@H](C)CO)C[C@@H]2C)cc1	n	n	u	x	-52	u
Nc1ncnc(Oc2ccccc2F)c1[N+](=O)[O-]	n	n	n	n	-89	n
O=C(N/N=C/C(Cl)=C/c1ccc([N+](=O)[O-])cc1)C(=O)Nc1ccc(C(=O)O)cc1	n	n	n	n	-52	n
COCCNC(=S)N(CCc1c(C)[nH]c2ccc(F)cc12)Cc1cccs1	n	u	u	n	u	n
O=C(Nc1ccccc1)c1cc([N+](=O)[O-])ccc1Cl	n	n	n	n	n	n
NC(=O)NC(Cc1ccccc1)C(=O)NCC1(N2CCCCC2)CCCCC1 (configuration not stated)	3.5µM	n	n	n	n	n
COC(=O)c1ccc(NC(=O)CC2C(=O)N(c3cccc(C)c3)C(=O)N2Cc2ccco2)cc1 (configuration not stated)	n	x	n	x	x	x
Fc1ccc(NC(=S)NNc2ncc(C(F)(F)F)cc2Cl)c(F)c1	n	u	u	n	n	16.4µM
